According to PubChem BioAssay (NCATS):
Several values for one entry are separate records, joined by “and”; a condition that tells them apart may be missing. Identical values can stand only once. Records with an inconclusive call do not appear. The source holds several records for some structures; these can differ, active in one and inactive in another. Activity calls are given as the source filed them. Calls follow the shape of the dose curve; as a rule, active = well fitted curve in the direction sought with a large enough effect; inconclusive = small, poorly fitted or top-dose-only effect, or another doubt; inactive = no such curve, though single readings can be large; an effect the other way counts as inactive or inconclusive.

Key:
MCC-13 = assay: qHTS assay to identify novel small-molecules to repurpose for Merkel cell carcinoma treatment (AID 1296009); details: MCC and control cell lines, CellTiter-Glo viability, 72 h; series mostly up to 46 µM; also: nearly all actives have a fitted effect of over 60% in size
Procedure, shortened: (§1)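 Cells exposed to NPC (8-point) and MIPE (11-point) compound dilutions for 72 hr at 37 degree celsius; viability read by CellTiter-Glo luminescence, normalized to no-cell and DMSO in-plate controls.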

MCC-26 = assay: as above; details: MCC and control cell lines, CellTiter-Glo viability, 72 h; series mostly up to 46 µM
Procedure, shortened: as §1

MKL-1 = assay: as above; details: MCC and control cell lines, CellTiter-Glo viability, 72 h; series mostly up to 46 µM
Procedure, shortened: as §1

MKL-2 = assay: as above; details: MCC and control cell lines, CellTiter-Glo viability, 72 h; series mostly up to 46 µM
Procedure, shortened: as §1

UISO = assay: as above; details: MCC and control cell lines, CellTiter-Glo viability, 72 h; series mostly up to 46 µM
Procedure, shortened: as §1

WaGa = assay: as above; details: MCC and control cell lines, CellTiter-Glo viability, 72 h; series mostly up to 46 µM
Procedure, shortened: as §1

C33A = assay: Primary qHTS to identify gynecologic anti-cancer compounds using libraries of approved drugs and bioactive compounds (AID 1345084); details: Gynecologic cancer cell panel viability, ATPlite luminescence, 48 h; series mostly up to 57.5 µM; also: nearly all actives have a fitted effect of over 55% in size
Procedure, shortened: (§2)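 Cells, 1,000 per well, plated 16 h, then exposed 48 h at 37 C to compounds. Viability by ATPlite luminescence after 15 min at room temperature.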

CAOV3 = assay: as above; details: Gynecologic cancer cell panel viability, ATPlite luminescence, 48 h; series mostly up to 57.5 µM
Procedure, shortened: as §2

CASKI = assay: as above; details: Gynecologic cancer cell panel viability, ATPlite luminescence, 48 h; series mostly up to 57.5 µM
Procedure, shortened: as §2

NIH3T3 = assay: qHTS assay to identify novel small-molecules to repurpose for Merkel cell carcinoma treatment (AID 1296009); details: MCC and control cell lines, CellTiter-Glo viability, 72 h; at 44.8 µM (top of the series) unless noted; also: nearly all actives have a fitted effect of over 60% in size
Procedure, shortened: as §1

Measured: Potency
Potency is read from the fitted curve at half-maximal effect.

CC(=O)CC(c1ccccc1)c1c(O)c2ccccc2oc1=O (configuration not stated)
not listed: NIH3T3
inactive: all other assays above

CO[C@@H]1[C@@H](OC(N)=O)[C@@H](O)[C@H](Oc2ccc3c(O)c(NC(=O)c4ccc(O)c(CC=C(C)C)c4)c(=O)oc3c2C)OC1(C)C
not listed: NIH3T3
inactive: all other assays above

NC1(c2ccc(-c3nc4ccn5c(=O)[nH]nc5c4cc3-c3ccccc3)cc2)CCC1
active: MKL-1 20.9 µM | MKL-2 13.3 µM | UISO 13.2 µM | WaGa 16.6 µM and 26.6 µM
inactive: MCC-13 | MCC-26 | C33A | CAOV3

CN(CCOc1ccc(CC2SC(=O)NC2=O)cc1)c1ccccn1 (configuration not stated)
not listed: NIH3T3
inactive: all other assays above

NS(=O)(=O)c1cc2c(cc1Cl)NC(C(Cl)Cl)NS2(=O)=O (configuration not stated)
not listed: NIH3T3
inactive: all other assays above

O=C(O)c1cc(=O)[nH]c(=O)[nH]1
not listed: NIH3T3
inactive: all other assays above

CN(C)CCc1c[nH]c2ccc(CS(=O)(=O)N3CCCC3)cc12
not listed: NIH3T3
inactive: all other assays above

CC[C@H](NC(C)C)[C@H](O)c1ccc(O)c2[nH]c(=O)ccc12
not listed: NIH3T3
inactive: all other assays above

CN1CCCC(n2nc(Cc3ccc(Cl)cc3)c3ccccc3c2=O)CC1 (configuration not stated)
active: MKL-1 1.48 µM | MKL-2 15 µM and 418 nM | UISO 13.2 µM | WaGa 0.296 µM
inactive and 11.8 µM (active): MCC-26
not listed: NIH3T3
inactive: all other assays above

COc1nc(N)nc2c1ncn2[C@@H]1O[C@H](CO)[C@@H](O)[C@@H]1O
inactive and 18.7 µM (active): WaGa
not listed: NIH3T3
inactive: all other assays above

C1CCC(C(CC2CCCCN2)C2CCCCC2)CC1 (configuration not stated)
16.8 µM (active) and inactive: UISO
21.1 µM (active) and inactive: MCC-26
inactive: MCC-13
active: MKL-1 6.68 µM | MKL-2 2.37 µM and 18.7 µM | WaGa 21.1 µM | C33A 31.6 µM | CAOV3 6.31 µM | CASKI 20 µM

Cc1ccnc2c1NC(=O)c1cccnc1N2C1CC1
not listed: NIH3T3
inactive: all other assays above

CCOCC(O)COc1ccc(NC(=O)CC[S+](C)C)cc1 (configuration not stated)
not listed: NIH3T3
inactive: all other assays above

CCN[C@H]1C[C@H](C)S(=O)(=O)c2sc(S(N)(=O)=O)cc21
not listed: CAOV3 | NIH3T3
inactive: all other assays above

OC(Cn1cncn1)(Cn1cncn1)c1ccc(F)cc1F
not listed: NIH3T3
inactive: all other assays above

Cc1cccc(N(C)C(=S)Oc2ccc3ccccc3c2)c1
not listed: NIH3T3
inactive: all other assays above

S=P(N1CC1)(N1CC1)N1CC1
not listed: CASKI | NIH3T3
inactive: all other assays above

COc1ccc(C(=O)CC(=O)c2ccc(C(C)(C)C)cc2)cc1
active: MKL-2 0.935 µM
inactive and 1.05 µM (active): MKL-1
inactive and 11.8 µM (active): UISO
not listed: NIH3T3
inactive: all other assays above

CC(C)NCC(O)c1ccc(NS(C)(=O)=O)cc1 (configuration not stated)
inactive: MCC-13 | MCC-26 | MKL-1 | MKL-2 | UISO | WaGa

CC(C)(C#N)c1cc(Cn2cncn2)cc(C(C)(C)C#N)c1
not listed: NIH3T3
inactive: all other assays above

CC(C)Cn1cnc2c(N)nc3ccccc3c21
inactive and 20.9 µM (active): WaGa
not listed: NIH3T3
inactive: all other assays above

O=c1oc2c(O)c(O)cc3c(=O)oc4c(O)c(O)cc1c4c23
not listed: NIH3T3
inactive: all other assays above

COc1ccc2c(c1)c(CC(=O)OCC(=O)O)c(C)n2C(=O)c1ccc(Cl)cc1
not listed: NIH3T3
inactive: all other assays above

CN1CCN(c2c(F)cc3c(=O)c(C(=O)O)cn4c3c2OCN4C)CC1
not listed: NIH3T3
inactive: all other assays above

CCN(C)C(=O)Oc1cccc([C@H](C)N(C)C)c1
not listed: NIH3T3
inactive: all other assays above

COc1ccccc1OCC(O)COC(N)=O (configuration not stated)
not listed: NIH3T3
inactive: all other assays above

CCOC(=O)[C@H](CCc1ccccc1)N[C@H]1CS[C@H](c2cccs2)CN(CC(=O)O)C1=O
inactive and 5.26 µM (active): MKL-1
inactive and 1.05 µM (active): MKL-2
inactive and 469 nM (active): WaGa
not listed: NIH3T3
inactive: all other assays above

Clc1ccccc1CN1CCc2sccc2C1
not listed: CAOV3 | NIH3T3
inactive: all other assays above

CCN1CCCC1CNC(=O)c1cc(S(N)(=O)=O)ccc1OC (configuration not stated)
inactive: MCC-13 | MCC-26 | MKL-1 | MKL-2 | UISO | WaGa

Cn1c(=O)c2c(ncn2CC(O)CO)n(C)c1=O (configuration not stated)
not listed: NIH3T3
inactive: all other assays above

CCn1cc(C(=O)O)c(=O)c2cc(F)c(N3CCNCC3)cc21
not listed: C33A | NIH3T3
inactive: all other assays above

O=C(NCC1CN(c2ccc(N3CCOCC3=O)cc2)C(=O)O1)c1ccc(Cl)s1 (configuration not stated)
not listed: MCC-26
inactive: all other assays above

C[C@@H]1CN(c2c(F)c(N)c3c(=O)c(C(=O)O)cn(C4CC4)c3c2F)C[C@H](C)N1
not listed: MCC-26 | NIH3T3
inactive: all other assays above

CC1=NN(c2ccccc2)C(=O)C1
not listed: MCC-26
inactive: all other assays above

CC(C)(C)NC(=O)[C@H]1CC[C@H]2[C@@H]3CC[C@H]4NC(=O)C=C[C@]4(C)[C@H]3CC[C@]12C
not listed: MCC-26
inactive: all other assays above

Cc1oc(=O)oc1CN1CCN(c2cc3c(cc2F)c(=O)c(C(=O)O)c2n3C(C)S2)CC1 (configuration not stated)
not listed: MCC-26
inactive: all other assays above

CN(C)CCc1c[nH]c2ccc(C[C@H]3COC(=O)N3)cc12
not listed: MCC-26
inactive: all other assays above

COc1cc(NS(=O)(=O)c2ccc(N)cc2)nc(OC)n1
not listed: MCC-26 | NIH3T3
inactive: all other assays above

CC(C)OC(=O)OCOP(=O)(CO[C@H](C)Cn1cnc2c(N)ncnc21)OCOC(=O)OC(C)C
not listed: UISO | NIH3T3
inactive: all other assays above

CC(C)C[C@H](NC(=O)[C@H](CCc1ccccc1)NC(=O)CN1CCOCC1)C(=O)N[C@@H](Cc1ccccc1)C(=O)N[C@@H](CC(C)C)C(=O)[C@@]1(C)CO1
active: MCC-13 84.1 nM and 418 nM | MCC-26 105 nM | MKL-1 5.3 nM and 37.2 nM | MKL-2 1.1 nM and 14.8 nM | UISO 18.8 nM and 59 nM | WaGa 4.7 nM and 29.6 nM | C33A 0.316 µM | CASKI 0.316 µM

CNC(=O)c1cc(Oc2ccc(NC(=O)Nc3ccc(Cl)c(C(F)(F)F)c3)cc2)ccn1
inactive: MCC-13 | MCC-26 | CAOV3 | CASKI
active: WaGa 23.7 µM

Nc1nc(=S)c2[nH]cnc2[nH]1
active: MCC-13 4.22 µM | MCC-26 20900 nM | MKL-1 2.37 µM and 23.5 µM | MKL-2 7.5 µM | UISO 1.33 µM | WaGa 3.35 µM and 10.5 µM | CASKI 3.55 µM

NNC(=O)c1ccncc1
not listed: MKL-2 | NIH3T3
inactive: all other assays above

Cc1ccc(S(=O)(=O)N[C@@H](Cc2ccccc2)C(=O)CCl)cc1
inactive: MCC-13 | MCC-26 | NIH3T3

CCOC(=O)[C@H](CCc1ccccc1)N[C@H]1CCc2ccccc2N(CC(=O)O)C1=O
inactive: MCC-13 | MCC-26 | MKL-1 | UISO | WaGa | CASKI

CC1=CC(=O)c2ccccc2C1=O
not listed: MCC-26
inactive: all other assays above

CCCCc1oc2ccc(NS(C)(=O)=O)cc2c1C(=O)c1ccc(OCCCN(CCCC)CCCC)cc1
inactive: MCC-13 | MCC-26
active: MKL-2 13.2 µM and 4.73 µM

NC(=O)c1cccc(N)c1
inactive: MCC-13 | MKL-1 | MKL-2 | NIH3T3 | UISO | WaGa
